Six1-Eya2 inh: inhibitors of human Six1/Eya2 interaction; AlphaScreen GST-Six1/His-Eya2 binding, biochemical; stronger effect = lower value; activity change, % (no concentration beside the values); 360,000 compounds, 0.56% hits; in the data active = activity change below about -65%; inconclusive = mostly about -30% to -63%
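GST-Six1 + His-Eya2 (5X stock: 250/500 nM); Tris pH 8.0, 300 mM NaCl, 0.05% BSA, 0.02% Tween 20; GSH donor/Ni acceptor beads; 1 h 37 °C dark; AlphaScreen readout.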
DT40 TDP1 CPT: DT40-hTDP1 cell growth loss with CPT; chicken DT40 Tdp1-/-;hTDP1 cells + 20 nM CPT, ATP luminescence, 48 h; Potency, µM (top dose mostly 46.2 µM), inactives show at the highest dose activity change, negative = growth inhibition, hits mostly inhibitors; 420,000 compounds, 12% hits; also: potency is read from the fitted curve at half-maximal effect; nearly all actives have a fitted effect of over 55% in size
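Cell growth measured by CellTiter-Glo luminescence after a minimum 48 h, 37 C compound exposure with 20 nM CPT in Tdp1-knockout DT40 cells stably expressing hTDP1, seeded 400/well; qHTS titration format.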
IL-1B inflam inh: inhibitors of inflammasome signaling (IL-1 beta secretion). THP-1 LPS/ATP IL-1B secretion, AlphaLISA, 16 h; stronger effect = lower value. activity change, % at 57.5 µM. 360,000 compounds, 4.7% hits. AID 743279; in the data active = activity change below about -50%; inconclusive = mostly about -30% to -49%
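Secreted IL-1B measured by AlphaLISA bead assay after 16 h compound exposure of THP-1 cells; compounds (final up to 57.5 uM) added 1 h before LPS (250 ng/mL) and ATP (1.25 mM) stimulation; lower signal means less secretion.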
TDP1 block: blocks human tyrosyl-DNA phosphodiesterase 1 | recombinant TDP1, AlphaScreen DNA substrate cleavage | Potency, µM (top dose mostly 130 µM), inactives show at the highest dose activity change, negative = inhibition, usual class: inhibitors | 350,000 compounds, 0.28% hits | AID 485290; also: potency is read from the fitted curve at half-maximal effect; nearly all actives have a fitted effect of over 40% in size
Target sequence (Q9NUW8 whole entry, looked up): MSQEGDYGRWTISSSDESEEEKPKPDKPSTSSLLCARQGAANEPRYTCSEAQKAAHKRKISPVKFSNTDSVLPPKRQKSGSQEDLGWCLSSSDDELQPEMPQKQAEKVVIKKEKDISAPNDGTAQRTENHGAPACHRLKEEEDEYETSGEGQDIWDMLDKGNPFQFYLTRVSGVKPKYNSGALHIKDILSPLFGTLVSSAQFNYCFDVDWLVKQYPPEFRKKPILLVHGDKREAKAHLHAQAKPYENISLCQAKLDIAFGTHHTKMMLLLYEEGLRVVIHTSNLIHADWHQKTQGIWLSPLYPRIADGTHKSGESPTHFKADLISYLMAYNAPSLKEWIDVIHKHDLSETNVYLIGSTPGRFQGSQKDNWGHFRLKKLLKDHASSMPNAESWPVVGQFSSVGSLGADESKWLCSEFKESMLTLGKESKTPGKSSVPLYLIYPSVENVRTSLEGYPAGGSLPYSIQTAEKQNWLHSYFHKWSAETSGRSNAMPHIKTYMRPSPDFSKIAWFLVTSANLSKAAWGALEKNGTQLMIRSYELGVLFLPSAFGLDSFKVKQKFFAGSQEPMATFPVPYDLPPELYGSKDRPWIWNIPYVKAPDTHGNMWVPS
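Enzyme-compound mixtures sat 15 min at room temperature, followed by a 5 min reaction with 15 nM final substrate and 10 min with AlphaScreen beads. Recombinant human Tdp1 was used at 1 nM final.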
CtBP-E1A inh: inhibitors of CtBP/E1A interaction; AlphaScreen GST-E1A/His-CtBP binding, 1536-well; stronger effect = lower value; activity change, % (no concentration beside the values); 340,000 compounds, 0.49% hits; in the data active = activity change below about -65%; inconclusive = mostly about -30% to -63%
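AlphaScreen with 125 nM GST-E1A and 125 nM His-CtBP (5X stocks) in Tris pH 8.0, 300 mM NaCl, BSA, Tween 20, TCEP. Compounds preincubated 2 h at 37 deg C, then glutathione donor/nickel acceptor beads added for 1 h at 37 deg C in dark.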
TDP1 cell noCPT: qHTS for Inhibitors of human tyrosyl-DNA phosphodiesterase 1 (TDP1): qHTS in cells in absence of CPT. DT40 Tdp1-/- hTDP1 cells, no CPT, ATP luminescence, 48 h. Potency, µM (highest dose often 46.2 µM), for inactives: top-dose activity change, negative = growth inhibition, actives largely listed as inhibitors. 420,000 compounds, 15% hits. AID 686978, 2013; also: potency is read from the fitted curve at half-maximal effect; nearly all actives have a fitted effect of over 55% in size
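Chicken DT40 Tdp1-/- cells stably complemented with human TDP1 were seeded at 400 cells/well with DMSO in place of 20 nM camptothecin. After compound pinning, cells grew at least 48 hr at 37 °C; viability read by CellTiter-Glo luminescence.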
An asterisk follows results filed as active; ? = inconclusive; / = no result shown; [ ] = remark or other dose. Shown are actives, neighbours in structure and some others; about 18% of the full set was active somewhere. Unless noted, calls follow the shape of the dose curve; as a rule, active = well fitted curve in the direction sought with a large enough effect; inconclusive = small, poorly fitted or top-dose-only effect, or another doubt; inactive = no such curve, though single readings can be large; an effect the other way counts as inactive or inconclusive. % is scaled to controls: 0 for no effect and ±100 for the full control effect.

SMILES	Six1-Eya2 inh	DT40 TDP1 CPT	IL-1B inflam inh	TDP1 block	CtBP-E1A inh	TDP1 cell noCPT
COc1cc(CNC(C)(C)CO)cc(Br)c1OCc1ccc(Cl)cc1Cl	2	?	?	4%	-11	?
CC1CCCc2sc3ncn(N)c(=N)c3c21 (configuration not stated)	-2	4%	26	-5%	-4	?
CCOC(=O)C1=C(O)C(=O)N(Cc2ccccc2)C1	0	?	5	19%[56.1 µM]	-1	?
CC(=O)C1CCC2C3CCC4=CC(=O)CCC4(C)C3(Br)C(=O)CC12C (configuration not stated)	0	2%	-3	/	2	-4%
O=C(c1ccc(S(=O)(=O)NCc2ccco2)cc1)N1CCN(Cc2ccccc2)CC1	-14	-25%	-8	-8%	0	?
CN(C)c1ccc(Nc2nc3ccccc3n3nnnc23)cc1	/	?	/	12%	/	23µM*
COc1ccc(C(=O)NC(=S)NCc2cccnc2)cc1Cl	-7	-22%	-12	/	-7	?
O=C(Nc1ccc(F)cc1F)c1ccc(-n2cncn2)nc1	1	-19%	11	3%	6	0%
COc1ccc(OC)c(CNC(=O)Nc2cn(CC(C)C)c(=O)c3ccccc23)c1	/	?	/	5%	/	?
COCCOc1cc2ncnc(N3CCC(C(=O)O)CC3)c2cc1OCCOC	1	0%	10	-6%	-1	-3%
CCOc1cccc(CNCCCSc2ncccn2)c1	3	4.6µM*	-23	/	-11	15µM*
COc1ccc(N2CCN(C(=O)CN(c3ccccc3)S(C)(=O)=O)CC2)cc1	-1	?	-8	0%	-2	-14%
O=C(Nc1ccc(F)cc1)c1nc2c(nnn2Cc2cccc3ccccc23)c(=O)[nH]1	-2	?	-98*	/	-10	15µM*
ON=C1c2cc(OCCN3CCCCC3)ccc2-c2ccc(OCCN3CCCCC3)cc21	-11	7.3µM*	-97*	-9%	4	8.2µM*
Cc1nn(-c2ccc(N3CCCC3)nn2)c(C)c1CCC(=O)N1CCN(c2ccc(F)cc2)CC1	/	15µM*	/	10%	/	?
Cc1ccc(-c2cc(-c3n[nH]c(=S)o3)c3ccccc3n2)cc1	-3	16µM*	17	3%	-1	21µM*
COc1ccc(Nc2c3c(nc4ccc(NC(=O)c5cc(Cl)ccc5OC)cc24)CCCC3)cc1OC	/	1.6µM*	/	6%	/	0.82µM*
CC(=O)c1cc(C)ccc1OC(=O)CN1C(=O)c2ccccc2C1=O	19	-7%	-1	/	/	-9%
CCOC(=O)C1=C(CN2CCN(c3ccccc3OC)CC2)NC(=O)NC1c1ccccc1 (configuration not stated)	/	?	/	8%	/	?
CC1Cc2ccccc2N1C(=O)CCNS(=O)(=O)c1cccc2nsnc12 (configuration not stated)	-2	-21%	0	1%	-6	-21%
COc1ccccc1N1C(=N)S/C(=C\c2ccc(-c3ccccc3C(=O)O)o2)C1=O	?	-2%	16	11µM*	0	-14%
C#CCN1CCc2onc(-c3ccccc3OC)c2C1=O	16	3%	29	/	2	8%
COc1ccc(-c2cc(C(=O)N3CC4(C)CC3CC(C)(C)C4)no2)cc1 (configuration not stated)	2	?	-53*	4%	4	?
CCOc1ccc(Nc2nc3ccccc3n3nnnc23)cc1	-2	?	21	9%	5	-30%
N#Cc1nc(COc2ccccc2)oc1N1CCCCC1	-21	?	-8	4%	?	-19%
SMILES	Six1-Eya2 inh	DT40 TDP1 CPT	IL-1B inflam inh	TDP1 block	CtBP-E1A inh	TDP1 cell noCPT
COc1cccc(Cc2nc3ccccc3nc2SCC(=O)N2CCCCC2C)c1 (configuration not stated)	/	?	/	-5%	/	5.2µM*
Cc1cc(=O)oc2cc(O[C@@H]3O[C@H](CO)[C@H](O)[C@H](O)[C@H]3O)ccc12	10	23%	0	/	-25	1%
COC(=O)/C(=N/Nc1ccc(C)cc1)N1CCCc2ccccc21	-20	12µM*	?	5%	-6	?
CCN(CC)CCn1c2c(c(SCC(=O)Nc3ccccc3Cl)nc1=O)CCC2	0	-2%	-52*	5%[0.505 µM]	-17	-6%
Cc1cccc(S(=O)(=O)Nc2ccc(-c3nc4ccc(C)cc4s3)cc2)c1	1	?	-12	3%	5	29µM*
Cc1ccc(-n2cc(CNCCN3CCOC3=O)c(-c3ccc(F)cc3)n2)cc1	2	23µM*	-71*	4%	2	?
NC(=O)CCCn1c(C(=O)c2ccc(Cl)cc2)c2ccc(C(F)(F)F)cc2[n+]1[O-]	2	-3%	-1	1%	5	-25%
CCCCC1CC2=C(C(=O)OC(C)(C)O2)C(c2cccc3ccccc23)O1 (configuration not stated)	1	?	-23	/	3	23µM*
Cc1cccn2c(=O)c(C(=O)NC3CCCCC3C)c(O)nc12 (configuration not stated)	2	?	31	0%	14	15µM*
Cc1ccccc1NC(=O)C(Cc1ccccc1)n1cccc1 (configuration not stated)	-4	-16%	-14	/	-3	?
CCCCn1c(-c2ccc(C(C)(C)C)cc2)nc2cc3[nH]c(=O)c(C(C)C)nc3cc21	-3	?	27	/	3	15µM*
COc1ccc(NC(=O)c2cccc3c(-c4ccc(O)c(OC)c4)coc23)cc1	-22	?	-1	/	-14	18µM*
Cc1ccc(S(=O)(=O)Oc2ccccc2/C=N/NC(N)=S)cc1	19	4.1µM*	16	12%	65	6.5µM*
CCn1c(=O)n(CC(=O)Nc2cc(OC)ccc2OC)c(=O)c2ccccc21	2	?	13	4%	1	-21%
CN(C)c1ccc(C=NNC(=O)c2cccc3ccccc23)c(Cl)c1	4	5.2µM*	35	/	-23	4.1µM*

Screens (PubChem)
